Measured values published in PubChem BioAssay (NCATS).
Results filed as inconclusive are left out. A call without a number means that no potency is given here. Active and inactive are the calls of the source. Calls follow the shape of the dose curve; as a rule, active = well fitted inhibition curve with a large enough effect; inconclusive = small, poorly fitted or top-dose-only effect; inactive = flat fitted curve, though single readings scatter. Peptide text beside a SMILES is read from it.

The compounds below were run on AS120 (assay: qHTS profiling for inhibitors of Plasmodium falciparum proliferation (AID 504749; also: nearly all actives have a fitted effect of over 60% in size)). Conditions: P. falciparum in erythrocytes, SYBR Green DNA, 72 h; series mostly up to 12.8 µM.
How it was run: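 Infected RBCs, 0.3% parasitemia/2.5% Hct final; cpd 72 h, 37 C, 5% CO2; lysis buffer with saponin/triton/SYBR Green I, o/n RT dark; FI 485/535; norm. to artemisinin (0.29 uM) and DMSO.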
Potency is read from the fitted curve at half-maximal effect.

Compound	Potency
CN(C)CCCOC1C(C(O)CO)OC2OC(C)(C)O[C@@H]21 (some centres undefined)	inactive
CCC(C)C(=O)OC1CCC=C2C=CC(C)C(CCC3CC(O)CC(=O)O3)[C@@H]21 (some centres undefined)	inactive
CC(=O)OC1CCC2C3CCc4cc(O)ccc4C3CCC12C (centres undefined)	inactive
CC[C@@]12CCCN3CCc4c(n(c5ccccc45)[C@](O)(C(=O)OC)C1)C32 (some centres undefined)	inactive
NC(C(=O)O)[C@@H]1CC(Cl)=NO1 (some centres undefined)	1780 nM (active)
CN1CC(=O)N=C1N	inactive
OCC1OC([S-])[C@H](O)C(O)C1O.[Au+] (some centres undefined)	inactive
CC(C)C1CCC(C(=O)NC(Cc2ccccc2)C(=O)O)CC1 (centres undefined)	inactive
CCC(CCC(C)C1CCC2C3CC=C4CC(O)CC[C@@]4(C)C3CC[C@@]12C)C(C)C (some centres undefined)	inactive
C[C@]12CCC(=O)C=C1CCC1C2C(=O)C[C@]2(C)C1CC[C@]2(O)C(=O)CO (some centres undefined)	inactive
OCC1O[C@H](OC2C(CO)O[C@@](O)(CO)C2O)C(O)C(O)C1O (some centres undefined)	inactive
CC1(C)OC2CO[C@]3(COS(N)(=O)=O)OC(C)(C)OC3C2O1 (some centres undefined)	inactive
CC1(C)OC2CC(=O)OC[C@@]23C1CC(=O)[C@]1(C)C3CC[C@@]2(C)C(c3ccoc3)OC(=O)C3O[C@@]321 (some centres undefined)	inactive
CCOC(=O)C1=CC(OC(CC)CC)C(NC(C)=O)C(N)C1 (centres undefined)	inactive
COC1C=CO[C@@]2(C)Oc3c(C)c(O)c4c(O)c(c5c(nc6cc(C)ccn65)c4c3C2=O)NC(=O)/C(C)=C\C=CC(C)C(O)[C@@H](C)C(O)C(C)[C@@H](OC(C)=O)C1C (some centres undefined)	2510 nM (active)
COC(=O)C(Cc1ccccc1)NC(=O)C(N)CC(=O)O (stereo not drawn) (H-Asp-Phe-OMe; configuration not given here)	inactive
C[C@]12C=CC(=O)C=C1CCC1C2C(O)C[C@]2(C)C1CC[C@]2(O)C(=O)CO (some centres undefined)	inactive

Compound	Potency
CC1(C)S[C@H]2C(NC(=O)[C@@H](N)c3ccc(O)cc3)C(=O)N2[C@@H]1C(=O)O (some centres undefined)	inactive
CC(C)=CCC[C@](C)(O)C1CC=C(C)CC1 (some centres undefined)	inactive
CO[C@]12C(COC(N)=O)C3=C(C(=O)C(C)=C(N)C3=O)N1CC1NC12 (some centres undefined)	562 nM (active)
C[C@]1(c2ccccc2)OC(C(=O)O)=CC1=O	inactive
CC(=O)N[C@H](CC(C)C)C(=O)O	inactive
COc1ccc2cc(C(C)CO)ccc2c1 (centres undefined)	inactive
COC1C=CO[C@@]2(C)Oc3c(C)c(O)c4c(O)c(c(C=NN5CCN(C)CC5)c(O)c4c3C2=O)NC(=O)/C(C)=C\C=CC(C)C(O)[C@@H](C)C(O)C(C)[C@H](OC(C)=O)C1C (some centres undefined)	282 nM (active)
CC1CCC(C(C)C)C(=O)C1 (centres undefined)	inactive
CNC1CC(N)[C@H](O)[C@@H](O[C@@H]2OC(CO)C3OC4(OC(C(N)CO)C(O)C(O)C4O)O[C@@H]3[C@H]2O)C1O (some centres undefined)	inactive
CCCC(=O)O[C@]1(C(=O)CO)CCC2[C@@H]3CCC4=CC(=O)CC[C@]4(C)C3C(O)C[C@]21C (some centres undefined)	inactive
CC(=O)[C@]1(O)CCC2C3C=C(Cl)C4=CC(=O)C5CC5[C@@]4(C)C3CC[C@]21C (some centres undefined)	inactive
CC(=O)N[C@@H]1C(O)OC(CO)C(O)C1O (some centres undefined)	inactive
C/C1=C2N=C(/C=C3N=C(/C(C)=C4\[N-]C(C)(C5N=C1C(C)(CCC(=O)NCC(C)OP(=O)([O-])O[C@H]1C(O)C(n6cnc7cc(C)c(C)cc76)O[C@@H]1CO)C5CC(N)=O)C(C)(CC(N)=O)C4CCC(N)=O)C(C)(CC(N)=O)C\3CCC(N)=O)C(C)(C)C/2CCC(N)=O.[CH2-]C1OC(n2cnc3c(N)ncnc32)C(O)C1O.[Co] (some centres undefined)	inactive
O=C1OC(CO)C(O)C(O)C1O (centres undefined)	inactive
CNC1C(OC2C(O[C@@H]3C(O)C(O)[C@@H](N=C(N)N)C(O)C3N=C(N)N)OC(C)[C@@]2(O)CO)OC(CO)C(O)C1O (some centres undefined)	inactive
COc1cc(C2c3cc4c(cc3C(O[C@@H]3OC5COC(c6cccs6)OC5C(O)C3O)C3COC(=O)C23)OCO4)cc(OC)c1O (some centres undefined)	1000 nM (active)
Nc1nc2ncc(CNc3ccc(C(=O)NC(CCC(=O)O)C(=O)O)cc3)nc2c(=O)[nH]1 (centres undefined)	inactive
